# Laboratory results from PubChem BioAssay AID1850 (Southern Research Specialized Biocontainment Screening …, 2009).
# The campaign covered roughly 310,000 compounds. About 1,000 (0.32%) were called active. A selection follows. Potency and affinity values are given separately. A number with no mark means an inactive call. The rule behind the calls is not given here.
# Test: Inhibition of PhoP regulon, Salmonella typhi GFP reporter cells, confirmation, 4 h (AID 1850);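 note: 0% = induced wells with vehicle and 100% = uninduced wells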
# Settings: Salmonella Typhi PhoP-promoter GFP reporter, fluorescence, at 50 µM, hits give high values
row,SMILES,inhibition
1,Clc1ccc(-c2c[n+](Cc3ccc(Br)cc3)c3n2CCCCC3)cc1,4.54%
2,Cc1ccc(-c2c[n+](Cc3cccc(Cl)c3)c3n2CCC3)cc1,9.09%
3,Cc1ccc(C[n+]2cc(-c3ccc(Cl)cc3)n3c2CCC3)cc1,8.21%
4,Clc1ccc(C[n+]2cc(-c3ccccc3)n3c2CCC3)cc1Cl,-4.76%
5,COc1ccc(NC(=S)NC(C)C(c2ccccc2)N2CCOCC2)cc1 (configuration not stated),-8.71%
6,O=C(CNC(=O)Cc1ccc(Cl)cc1)NCC(=O)N1CCCCC1,-7.52%
7,CCCCCn1c(NC(=O)c2ccco2)c(S(=O)(=O)c2ccc(C)cc2)c2nc3ccccc3nc21,-3.82%
8,CCC(=O)Nc1c(C#N)c2nc3ccccc3nc2n1C1CCCCC1,0.26%
9,CCCCn1c(NS(=O)(=O)c2ccc(C)cc2)c(C(=O)OCC)c2nc3ccccc3nc21,-4.9%
10,Nc1c(S(=O)(=O)c2ccccc2)c2nc3ccccc3nc2n1C1CC1,0.22%
11,CCOC(=O)c1c(NS(=O)(=O)c2ccccc2)n(CCCOC)c2nc3ccccc3nc12,-3.68%
12,CCCCn1c(N)c(S(=O)(=O)c2ccc(C)cc2)c2nc3ccccc3nc21,-6.91%
13,CC(=O)Nc1c(S(=O)(=O)c2ccccc2)c2nc3ccccc3nc2n1Cc1ccccc1,-2.36%
14,C=CCn1c(NC(=O)c2ccc(Br)o2)c(S(=O)(=O)c2ccccc2)c2nc3ccccc3nc21,21.1%
15,CCOC(=O)c1c(C(=O)OCC)c(C)n(Cc2cc(OC)c(OC)c(OC)c2)c1C,-2.04%
16,COc1ccc(C(=O)N/N=C/c2c(C)nn(-c3ccccc3)c2OC)cc1,-1.74%
17,CCn1c(SCC(=O)NCc2ccccc2)nnc1C(CO)NC(=O)c1ccccc1 (configuration not stated),-10.3%
18,CCC(=O)c1ccc(N2CCN(C(=O)Cc3ccccc3)CC2)c(F)c1,18.2%
19,CCOC(=O)c1c(N)nn(C(C)=O)c1-c1ccccc1,-5.98%

row,SMILES,inhibition
1,Cc1ccccc1OCC(=O)Nc1nnc(COc2ccccc2)s1,-8.87%
2,CCCCn1c(SCC(=O)Nc2nnc(CC)s2)nc2ccccc2c1=O,-4.64%
3,O=C(N/N=C\c1ccc(Cl)s1)c1ccc(Cn2cccn2)o1,-13.9%
4,C=C(C)c1cccc(C(C)(C)NC(=O)NCCCN2CCCC2=O)c1,-0.97%
5,Cc1noc(C)c1CSCC(=O)N1CCN(c2ccc([N+](=O)[O-])cc2)CC1,2.46%
6,CCCCn1c(NC(=O)c2ccc(Br)o2)c(S(=O)(=O)c2ccccc2)c2nc3ccccc3nc21,-28%
7,Cc1ccc(S(=O)(=O)c2c(N)n(CCCO)c3nc4ccccc4nc23)cc1,0.68%
8,O=[N+]([O-])c1ccc(/C=[N+](\[O-])[C@@H]2CCCC[C@@H]2/[N+]([O-])=C/c2ccc([N+](=O)[O-])o2)o1,7.15%
9,CCc1ccc(C(=O)/C=C/c2ccc([N+](=O)[O-])o2)cc1,-7.72%
10,O=c1oc2cc(S(=O)(=O)NCCCO)ccc2c2ccc(S(=O)(=O)NCCCO)cc12,0.32%
11,O=C(Nc1ccccc1)c1cc2ccccc2o1,21.6%
12,Cc1cccc(NC(=O)c2cc3ccccc3o2)c1,-8.7%
13,COc1ccc(Nc2cc(Nc3cc(OC)c(OC)c(OC)c3)ncn2)cc1,10.6%
14,Cc1ccc(NC(=O)CS(=O)CC(=O)Nc2ccc(N3CCOCC3)cc2)cc1Cl (configuration not stated),12.6%
15,CC(C(=O)c1ccc(-c2ccccc2)cc1)[n+]1cccc(C(N)=O)c1 (configuration not stated),5.49%
16,CC(C(=O)c1ccc(Br)cc1)[n+]1cccc(NC(=O)c2ccccc2)c1 (configuration not stated),4.99%
17,CCOC(=O)C1=C(c2ccccc2)OC(N)=C(C#N)C1c1cccnc1 (configuration not stated),9.75%
18,CC(=O)C1=C(C)OC(N)=C(C#N)C1c1cccnc1 (configuration not stated),-13.9%
19,CCC(C)(C)n1nnnc1C(c1cc2cc(C)cc(C)c2[nH]c1=O)N1CCN(C(=O)c2ccco2)CC1 (configuration not stated),8.8%

row,SMILES,inhibition
1,COc1ccccc1C1/C(=C(\O)c2ccc3c(c2)OCCO3)C(=O)C(=O)N1CCCn1ccnc1 (configuration not stated),5.32%
2,O=c1c(CN2CCN(c3ccccn3)CC2)coc2ccccc12,-1.82%
3,CCOC(=O)N1CCN(Cc2ccccc2Cl)CC1,-4.15%
4,CCOC(=O)N1CCN(Cc2ccc(O)c3ncccc23)CC1,1.82%
5,O=c1oc2ccccc2c(O)c1Cc1cc(Cl)c2cccnc2c1O,10.9%
6,COCc1cc(CN2CCN(C)CC2)c(O)c2ncccc12,4.48%
7,CN1CCN(Cc2cc(Cl)c3cccnc3c2OC(=O)c2cccs2)CC1,-8.42%
8,COc1ccc2nc(N(CCN(C)C)C(=O)c3ccc(C(=O)c4ccccc4)cc3)sc2c1,-16%
9,Cc1ccccc1CSCC(Nc1ccc(C(=O)O)cc1[N+](=O)[O-])C(=O)O (configuration not stated),-0.8%
10,CCc1nnc(NS(=O)(=O)c2ccc(N3C(=O)C4CC=C(Cl)CC4C3=O)cc2)s1 (configuration not stated),5.39%
11,c1ccc(CNc2nc3ccccc3[nH]2)cc1,-2.74%
12,COc1ccc2nc(NCc3ccccc3)[nH]c2c1,18.6%
13,Cc1cc([N+](=O)[O-])nn1CC(=O)N1CCOCC1,12.6%
14,Clc1ccc(C[n+]2c(-c3ccccc3)cc(-c3ccccc3)cc2-c2ccccc2)cc1,16.5%
15,c1ccc(-c2cc(-c3ccccc3)[n+](-c3ccccc3)c(-c3ccccc3)c2)cc1,19.1%
16,Cc1ccc(-c2cc(-c3ccccc3)cc(-c3ccccc3)[n+]2-c2ccccc2)cc1,20.6%
17,Fc1ccc(C[n+]2c(-c3ccccc3)cc(-c3ccccc3)cc2-c2ccccc2)cc1,11.1%
18,CCC1CCCCN1C(=O)c1cc(COc2ccc(-n3cncn3)cc2)on1 (configuration not stated),-7.8%
19,CN(c1ccccc1C(=O)Nc1ccc(S(=O)(=O)N2CCCC2)cc1)S(C)(=O)=O,9.12%
